According to PubChem BioAssay (EPA / NIEHS):
Results filed as inconclusive are left out. Active and inactive are the calls of the source. The calls were made as follows: active = hit-call score of the fitted dose curve at least 0.9, where 1 is the maximum; inconclusive = response in the unintended direction; inactive = score below 0.9.

Experiments:
[1] = target: Estrogen receptor (Homo sapiens) (UniProt P03372); test: OT_ER_ERaERa_0480: Odyssey Thera (OT) 8-hour HEK293T Protein-Complementation Assay for Estrogen Receptor-alpha/-alpha Homodimer (AID 2283351);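 also: rise in fluorescence from reassembled reporter fragments on ERα LBD homodimer in nucleus or whole cell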
Sequence of Estrogen receptor (Homo sapiens) (P03372 whole entry, looked up, the tested form may be a part): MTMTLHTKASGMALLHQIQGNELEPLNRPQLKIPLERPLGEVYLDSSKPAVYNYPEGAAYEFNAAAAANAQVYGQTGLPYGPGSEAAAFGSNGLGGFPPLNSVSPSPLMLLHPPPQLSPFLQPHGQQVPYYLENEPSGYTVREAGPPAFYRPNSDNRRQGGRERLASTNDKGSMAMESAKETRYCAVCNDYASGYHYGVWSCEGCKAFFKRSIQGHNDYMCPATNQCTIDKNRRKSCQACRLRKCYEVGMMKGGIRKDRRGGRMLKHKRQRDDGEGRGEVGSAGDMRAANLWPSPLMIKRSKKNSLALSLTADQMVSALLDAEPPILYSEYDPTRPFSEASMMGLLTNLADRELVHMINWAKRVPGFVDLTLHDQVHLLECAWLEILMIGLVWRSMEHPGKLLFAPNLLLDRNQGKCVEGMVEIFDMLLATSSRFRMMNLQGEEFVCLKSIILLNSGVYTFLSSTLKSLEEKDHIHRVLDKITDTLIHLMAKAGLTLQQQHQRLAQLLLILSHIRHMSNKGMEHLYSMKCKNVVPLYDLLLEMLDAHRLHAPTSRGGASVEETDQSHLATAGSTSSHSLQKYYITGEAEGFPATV
In short: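 HEK293T cells stably expressing the human ERα ligand-binding domain (aa 310-547) as a homodimer PCA were dosed with compound for 8 h. Gain of fluorescence intensity versus DMSO vehicle was read by laser scanning cytometry.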

[2] = target: T1, Estrogen receptor (Homo sapiens) + Estrogen receptor beta (Homo sapiens) (UniProt P03372+Q92731); test: OT_ER_ERaERb_0480: Odyssey Thera (OT) 8-hour HEK293T Protein-Complementation Assay for Estrogen Receptor-alpha/-beta Heterodimer (AID 2283352)
T1 sequence (P03372 whole entry, looked up, the tested form may be a part): as above
T1 sequence (Q92731 whole entry, looked up, the tested form may be a part): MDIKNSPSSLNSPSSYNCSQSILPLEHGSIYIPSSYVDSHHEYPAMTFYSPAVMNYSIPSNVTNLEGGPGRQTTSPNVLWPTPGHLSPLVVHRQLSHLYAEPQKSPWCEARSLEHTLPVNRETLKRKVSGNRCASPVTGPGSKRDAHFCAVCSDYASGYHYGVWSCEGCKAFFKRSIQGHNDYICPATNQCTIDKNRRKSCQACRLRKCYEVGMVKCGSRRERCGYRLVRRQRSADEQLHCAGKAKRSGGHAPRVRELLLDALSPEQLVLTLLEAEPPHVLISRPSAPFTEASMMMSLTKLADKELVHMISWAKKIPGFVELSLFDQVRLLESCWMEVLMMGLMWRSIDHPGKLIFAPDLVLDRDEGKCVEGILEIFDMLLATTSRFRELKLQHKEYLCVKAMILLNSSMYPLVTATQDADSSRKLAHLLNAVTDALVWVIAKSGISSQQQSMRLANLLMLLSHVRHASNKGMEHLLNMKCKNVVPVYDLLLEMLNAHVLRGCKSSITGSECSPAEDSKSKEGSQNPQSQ
In short: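 Human HEK293T cells were treated for 8 hours and receptor heterodimerisation was detected through reconstitution of a fluorescent reporter split between ER-alpha and ER-beta ligand-binding domains. Activity was analysed as gain of signal against DMSO.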

[3] = target: T1, Estrogen receptor (Homo sapiens) + Estrogen receptor beta (Homo sapiens); test: OT_ER_ERaERb_1440: Odyssey Thera (OT) 24-hour HEK293T Protein-Complementation Assay for Estrogen Receptor-alpha/-beta Homodimer (AID 2283356);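 also: heteromer of ER alpha and ER beta binding domains; hits raise reporter fluorescence and both agonists and antagonists give an increase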
In short: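 24 h exposure; HEK293T PCA cells with ERα/ERβ LBD fragments; signal rise in nuclear or whole-cell fluorescence over vehicle.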

PGR (gene 5241) = PGR (gene 5241) (UniProt P06401); test: NVS_NR_hPR: NovaScreen (NVS) Nuclear Receptor Binding Assay for human Progestron Receptor (PR) (AID 2283360);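 also: active means loss of bound radioligand signal versus DMSO baseline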
Sequence of PGR (gene 5241) (P06401 whole entry, looked up): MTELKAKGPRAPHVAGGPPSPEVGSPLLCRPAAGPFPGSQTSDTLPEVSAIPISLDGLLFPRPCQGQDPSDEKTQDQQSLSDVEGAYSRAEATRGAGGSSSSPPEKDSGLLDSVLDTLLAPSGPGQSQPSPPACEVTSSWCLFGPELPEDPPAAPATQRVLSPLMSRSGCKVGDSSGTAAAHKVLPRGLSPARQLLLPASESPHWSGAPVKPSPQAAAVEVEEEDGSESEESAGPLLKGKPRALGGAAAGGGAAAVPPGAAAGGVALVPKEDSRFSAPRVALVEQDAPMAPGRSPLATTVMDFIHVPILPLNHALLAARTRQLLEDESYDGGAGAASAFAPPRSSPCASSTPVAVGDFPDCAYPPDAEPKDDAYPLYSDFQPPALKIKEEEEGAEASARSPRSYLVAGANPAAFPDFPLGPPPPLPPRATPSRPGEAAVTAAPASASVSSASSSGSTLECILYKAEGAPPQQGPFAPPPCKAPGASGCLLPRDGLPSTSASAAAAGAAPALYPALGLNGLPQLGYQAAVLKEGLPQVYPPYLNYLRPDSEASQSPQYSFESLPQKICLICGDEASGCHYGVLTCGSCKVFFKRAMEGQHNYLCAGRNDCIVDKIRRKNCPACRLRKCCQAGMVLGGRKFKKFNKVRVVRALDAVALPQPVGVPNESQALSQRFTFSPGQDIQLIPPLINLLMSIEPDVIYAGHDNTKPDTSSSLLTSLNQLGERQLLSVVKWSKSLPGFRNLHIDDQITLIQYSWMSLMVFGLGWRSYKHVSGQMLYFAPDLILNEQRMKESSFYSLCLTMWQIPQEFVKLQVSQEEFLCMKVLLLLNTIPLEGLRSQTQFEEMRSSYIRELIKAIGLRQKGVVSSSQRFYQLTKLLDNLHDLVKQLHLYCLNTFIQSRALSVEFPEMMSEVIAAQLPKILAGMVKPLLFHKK
In short: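 Radioligand competition binding on receptor extracted from T47D cells, read by scintillation counting 18 h after dosing. Loss of signal versus DMSO; primary screen in duplicate at 25 uM, actives followed in concentration series.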

[4] = target: Estrogen receptor beta (Homo sapiens) (UniProt Q92731); test: OT_ER_ERbERb_0480: Odyssey Thera (OT) 8-hour HEK293T Protein-Complementation Assay for Estrogen Receptor-beta/-beta Homodimer (AID 2283357);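 also: active means signal gain over DMSO baseline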
Sequence of Estrogen receptor beta (Homo sapiens) (Q92731 whole entry, looked up, the tested form may be a part): as the sequence (Q92731 whole entry, looked up, the tested form may be a part) above
In short: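 Fluorescence intensity, nuclear for agonists and nuclear plus cytoplasmic for antagonists, was quantified by laser scanning cytometry versus vehicle after 8 h treatment. The cells were HEK293T stably carrying ER beta LBD fragment-complementation partners.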

[5] = target: Retinoic acid receptor alpha (Homo sapiens) (UniProt P10276); test: NVS_NR_hRAR_Antagonist: NovaScreen (NVS) Nuclear Receptor Binding Assay for human Retinoic Acid Alpha Receptor Antagonism (RAR) (AID 2283358)
Sequence of Retinoic acid receptor alpha (Homo sapiens) (P10276 whole entry, looked up): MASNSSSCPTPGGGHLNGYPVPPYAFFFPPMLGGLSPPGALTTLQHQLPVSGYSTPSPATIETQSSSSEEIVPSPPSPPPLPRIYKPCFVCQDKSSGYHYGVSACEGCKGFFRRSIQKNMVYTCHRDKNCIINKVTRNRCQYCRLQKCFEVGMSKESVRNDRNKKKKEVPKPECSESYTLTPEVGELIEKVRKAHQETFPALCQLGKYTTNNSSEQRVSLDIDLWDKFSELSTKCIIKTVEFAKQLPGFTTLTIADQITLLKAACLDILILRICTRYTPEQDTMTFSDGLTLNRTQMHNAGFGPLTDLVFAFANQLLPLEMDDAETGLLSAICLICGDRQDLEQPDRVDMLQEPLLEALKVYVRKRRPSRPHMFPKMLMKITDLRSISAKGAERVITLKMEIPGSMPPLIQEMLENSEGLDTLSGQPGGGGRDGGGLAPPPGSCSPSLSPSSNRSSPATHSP
In short: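 Cell-free TR-FRET binding assay with extracted human RARalpha in antagonist mode, read 2 h after dosing. Loss of signal was fitted relative to DMSO; the primary screen used 25 uM in duplicate, with concentration series on follow-up.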

[6] = target: Bile acid receptor (Homo sapiens) (UniProt Q96RI1); test: NVS_NR_hFXR_Antagonist: NovaScreen (NVS) Nuclear Receptor Binding Assay for human Farnesoid X Receptor Antagonism (FXR) (AID 2283350)
Sequence of Bile acid receptor (Homo sapiens) (Q96RI1 whole entry, looked up): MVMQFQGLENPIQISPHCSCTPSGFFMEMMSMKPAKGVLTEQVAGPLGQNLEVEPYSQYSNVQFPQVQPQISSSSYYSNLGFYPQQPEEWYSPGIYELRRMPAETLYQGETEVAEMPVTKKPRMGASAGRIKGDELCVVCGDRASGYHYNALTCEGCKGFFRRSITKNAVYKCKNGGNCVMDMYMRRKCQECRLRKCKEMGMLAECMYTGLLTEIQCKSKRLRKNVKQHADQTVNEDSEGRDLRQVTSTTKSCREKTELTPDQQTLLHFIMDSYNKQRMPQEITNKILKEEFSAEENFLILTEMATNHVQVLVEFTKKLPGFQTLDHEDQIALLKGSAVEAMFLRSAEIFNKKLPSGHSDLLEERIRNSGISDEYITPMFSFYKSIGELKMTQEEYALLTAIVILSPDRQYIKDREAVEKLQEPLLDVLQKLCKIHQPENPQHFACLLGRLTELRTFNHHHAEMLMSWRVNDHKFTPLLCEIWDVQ
In short: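 Cell-free TR-FRET ligand-binding read-out on human FXR (NR1H4) in antagonist mode, measured 1 h after dosing. Primary screen in duplicate at 25 uM, actives retested in concentration series; signal loss scored versus DMSO.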

For `Cn1c(=O)cc(Oc2ccc(F)cc2F)c2cnc(NCC(C)(C)O)nc21`, the AC50 [1] was 24.4 µM (active), the outcome [2] was “inactive” and the AC50 [3] was 50 µM (active).
For `O=c1[nH]c2ccc(S(=O)CCN3CCC(Cc4ccc(F)cc4)CC3)cc2o1` (centres undefined), the outcome [1] was “inactive”, the outcome [3] was “inactive” and the outcome (PGR (gene 5241)) was “inactive”.
For `CCn1nc(Cc2ccccc2)cc1C1CCN(C[C@H]2C[C@H](N(C)[C@@H](C(=O)O)C(C)C)C[C@@H]2c2cccc(F)c2)CC1`, the outcome [1] was “inactive”, the outcome [2] was “inactive” and the outcome [3] was “inactive”. The outcome [4] was “inactive” and the outcome [5] was “inactive”.
In the case of `O=c1n(CC2CO2)c(=O)n(CC2CO2)c(=O)n1CC1CO1` (centres undefined), the outcome [1] is reported as “inactive”, the outcome [2] is reported as “inactive” and the outcome [3] is reported as “inactive”. For the same compound, the outcome [4] was “inactive”.
`CC[C@H](C)C(=O)O[C@H]1C[C@@H](C)C=C2C=C[C@H](C)[C@H](CC[C@@H]3C[C@@H](O)CC(=O)O3)[C@H]21` was tested, and the AC50 [6] was 31.5 µM (active), the outcome [1] was “inactive” and the outcome [2] was “inactive”. For the same compound, the outcome [3] was “inactive” and the outcome [4] was “inactive”.
For `CC[C@H]1CC[C@H](NCc2cc3c(cc2OC)[C@H]2C[C@H]2C(=O)N3C)[C@H](c2ccccc2)N1`, the outcome [1] was “inactive”, the outcome [3] was “inactive” and the outcome [4] was “inactive”.
For `O=C(O)c1cccc(Oc2ccccc2)c1`, the outcome [1] was “inactive” and the outcome [5] was “inactive”.
With `CC/C(=C\C(=N/O)C(N)=O)C(C)[N+](=O)[O-]` (centres undefined) the outcome [1] was “inactive” and the outcome [3] was “inactive”.
With `CC(C)c1cccc(C(C)C)c1N1C(=O)c2ccc(O)cc2C1=O` the AC50 [6] was 41.1 µM (active).
With `COc1cccc(-c2ccc(/C=C\CN3CCCCCC3)cc2Cl)c1` the outcome [6] was “inactive”, the outcome [2] was “inactive” and the AC50 [3] was 10.7 µM (active). For the same compound, the outcome [4] was “inactive”.
`COc1ccc2sc(C(=O)Nc3nnn[nH]3)c(OC(C)C)c2c1` was tested, and the outcome [1] was “inactive”, the outcome [2] was “inactive” and the outcome [3] was “inactive”. For the same compound, the outcome [4] was “inactive”.
In the case of `CC(C)=CCCC(C)=CC=O`, the outcome [1] is reported as “inactive”, the outcome [2] is reported as “inactive” and the outcome [3] is reported as “inactive”.
